Source: PubChem (The Scripps Research Institute Molecular Screening Center)
An excerpt weighted towards active compounds, which were near 0.86% of everything screened.
TLR9-MyD88 inh: blocks human TLR9 binding to MyD88; Q9NR96+Q99836; CHO BLA complementation TLR9-MyD88, CCF4 FRET ratio; inhibition, % at 4.98 µM; 0.21% of 340,000 active;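 active = inhibition above the mean over all tested compounds plus 3 SD, cut at about 21% in these data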;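 note: 0% = DMSO only wells and 100% = clavulanate BLA inhibitor control wells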
NOD2-RIPK2 inh: NOD2-RIPK2 protein interaction inhibition; O43353; CHO BLA complementation NOD2-RIPK2, CCF4 ratio; inhibition, % at 4.98 µM; 0.38% of 360,000 active; in the data active = inhibition above about 21%;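 note: 0% = vehicle only and 100% = reference blocker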
Target sequence (O43353 whole entry, looked up): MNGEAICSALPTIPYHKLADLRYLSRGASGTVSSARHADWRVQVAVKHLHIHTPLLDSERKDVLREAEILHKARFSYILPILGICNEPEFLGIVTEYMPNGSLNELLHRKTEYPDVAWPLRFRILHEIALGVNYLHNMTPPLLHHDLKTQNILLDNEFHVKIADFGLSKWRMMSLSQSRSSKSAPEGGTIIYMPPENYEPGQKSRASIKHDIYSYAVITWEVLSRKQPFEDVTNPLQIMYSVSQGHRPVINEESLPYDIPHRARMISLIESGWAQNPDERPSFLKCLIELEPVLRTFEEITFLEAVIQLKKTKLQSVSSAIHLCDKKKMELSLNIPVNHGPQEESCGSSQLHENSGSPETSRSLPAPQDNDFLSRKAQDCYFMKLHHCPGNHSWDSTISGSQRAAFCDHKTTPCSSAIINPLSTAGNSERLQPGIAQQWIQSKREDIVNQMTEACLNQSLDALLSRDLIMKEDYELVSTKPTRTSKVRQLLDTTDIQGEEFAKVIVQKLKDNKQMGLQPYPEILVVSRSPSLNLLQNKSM
IDE act: boosts human insulin-degrading enzyme activity in HEK cells. FAbeta-B cleavage, fluorescence polarization; 0% vehicle, 100% cell-free pure enzyme wells. P14735. 0.073% of 340,000 active. AID 493087. activation, % at 5.96 µM;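 active = activation above the mean of all tested compounds plus 3 SD, set per screening campaign, cut at about 17% in these data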
TLR4 MyD88 comp: inhibitors of human TLR4-MyD88 binding | O00206+Q99836 | HeLa CL3-4 TLR4/MyD88 BLA complementation, FRET ratio | inhibition, % at 8.4 µM | 0.18% of 200,000 active | AID 861; in the data active = inhibition above about 25%;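 note: 0% = vehicle and 100% = reference inhibitor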
IDE inh: inhibitors of human insulin-degrading enzyme in cells | inhibition, % at 5.59 µM | HEK cells, FAbetaB cleavage, fluorescence polarization | 0.41% of 320,000 active;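 active = percent inhibition above the average of all tested compounds plus 3 SD, set per screening campaign, cut at about 16% in these data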;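 note: IDE supplied by intact live HEK cells; FP after avidin binding of uncleaved biotin substrate so inhibition keeps polarization high; 0% = DMSO wells and 100% = 60 µM reference IDE inhibitor Ii1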
TLR9-MyD88 conf: confirmation of human TLR9-MyD88 binding inhibitors. shares compounds with TLR9-MyD88 inh. 51% of 680 active. inhibition, % at 4.98 µM. CHO TLR9/MyD88 BLA complementation, CCF4 FRET ratio. AID 540250;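 active = mean inhibition across three repeats above about 21% taken from the earlier screen, limit read from the data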;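 note: blue over green emission ratio reports constitutive TLR9 MyD88 association via BLA complementation; 0% = DMSO vehicle wells and 100% = clavulanate BLA inhibitor wells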
BLA nonselective: counter-screen for TLR9-MyD88 inhibitors: non-selective beta-lactamase inhibitors | shares compounds with TLR9-MyD88 inh | CHO-BLA cells, CCF4 FRET ratio, BLA reporter | inhibition, % at 4.98 µM | 7% of 680 active;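 active = mean inhibition above a 50% cutoff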;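 note: counterscreen of TLR9-MyD88 hits on CMV-driven BLA in CHO-K1 cells; 0% = DMSO alone and 100% = clavulanate blocking BLA; higher means less blue over green ratio so more BLA blockade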
TLR9 CHO tox: counter-screen for TLR9-MyD88 inhibitors: cytotoxicity in CHO cells. inhibition, % at 4.98 µM. luminescence. AID 588336. shares compounds with TLR9-MyD88 inh. 39% of 680 active; in the data active = inhibition above about 11%
The depositor's hits bear a star; . = not tested or not shown.

SMILES	TLR9-MyD88 inh	NOD2-RIPK2 inh	IDE act	TLR4 MyD88 comp	IDE inh	TLR9-MyD88 conf	BLA nonselective	TLR9 CHO tox
C/C(=N/NS(=O)(=O)c1ccc(C)cc1)c1ccc(NC(=O)C(F)(F)F)cc1	22*	3	4	-6	1	9	9	-1
O=C(Nc1c(S(=O)(=O)c2ccccc2)csc1Br)c1ccccc1Cl	.	0	.	.	-2	.	.	.
O=C(CCCn1nnc2ccccc2c1=O)N[C@@H](Cc1ccccc1)C(=O)O	-5	7	2	.	-2	.	.	.
CCSCCNC(=O)c1cc(-n2cnnc2)ccc1Cl	1	1	-2	10	3	.	.	.
O=C(NNC(=O)C1CCN(S(=O)(=O)c2c(Cl)cccc2Cl)CC1)c1ccccc1O	-2	5	8	.	-6	.	.	.
O=S(=O)(c1cccs1)N1CCC2(CC1)OCCO2	-2	-8	5	.	-6	.	.	.
CCOC(=O)[C@H]1[C@H]2COc3ccc(C)cc3[C@@H]2N2C(=O)CN(Cc3ccco3)C(=O)[C@@]12C	22*	3	4	.	-2	4	1	0
COc1ccc(NC(=O)CSc2nnc(C)c3ccccc23)cc1	7	-7	-7	.	-4	.	.	.
O=C(OCn1ncc(Br)c(Br)c1=O)c1ccccc1Cl	32*	82*	7	14	3	36*	24	100*
CCOC(=O)C1CC2=C(CC(C)(C)CC2=O)N(CCOC)C1=O (stereo not drawn)	-1	-7	-4	.	.	.	.	.
CS(=O)(=O)c1cnc(-c2cccnc2)nc1N	22*	-12	-3	-2	6	0	-1	6
NC(=O)C1CCN(c2ccc3c(c2)S(=O)(=O)c2ccccc2C3=O)CC1	23*	1	-3	.	-1	6	5	0
CCOC(=O)C1=C(C)N(C)C(=O)NC1c1ccc2c(c1)OCO2 (stereo not drawn)	-1	-3	2	.	9	.	.	.
O=C(C1=NN(c2ccccc2)C2C(=O)N(c3ccc(Cl)cc3)C(=O)C12)c1ccccc1 (stereo not drawn)	30*	15	-18	15	15	25*	24	-1
CCn1c(/C=C/c2cc[n+](C)cc2)nc2ccccc21	24*	17	3	.	-1	12	15	-1
CCCCN(CCCC)c1nc2ccccc2nc1C(C#N)C(=O)NCCCOC (stereo not drawn)	40*	-8	-1	19	4	9	13	6
O=C(c1cc2cc(Cl)ccc2[nH]1)N1CCN(c2ccccc2F)CC1	2	-9	2	.	-1	.	.	.
COc1ccc(C(=O)NCC(=O)N/N=C/C(C)=C/c2ccccc2)cc1OC	21*	2	0	0	6	1	-2	-1
O=c1[nH]ncc(NCCc2ccccc2)c1Cl	24*	-5	1	-6	2	-8	-5	-1
O=C1CCC(=O)c2ccc3c4c(ccc1c24)CC3	-10	-8	1	.	.	.	.	.
Cc1ccccc1OCC(=O)Nc1ccccc1N1CCOCC1	1	-5	6	-1	4	.	.	.
COc1ccc(OCC(O)CNC(=O)/C=C/c2cccc([N+](=O)[O-])c2)cc1 (stereo not drawn)	23*	-1	2	6	-4	-3	-1	2
C=CCn1nc2n(c1=O)-c1ccccc1SC2	23*	1	-2	.	4	0	3	-2
Cc1cccc(N2C(=O)/C(=C\c3ccc(OC(F)F)cc3)c3ccccc3C2=O)c1	50*	-3	-3	17	4	45*	47	0
COc1ccc(NC(=O)/C(Cl)=C(/Cl)S(=O)Cc2ccc(Cl)cc2)cn1 (stereo not drawn)	54*	68*	-15	25	.	56*	36	99*
N/C(=N\OC(=O)c1ccccc1F)c1ccc([N+](=O)[O-])cc1	5	-17	5	.	3	.	.	.
Cc1cc2nc3c(=O)n(C4CCCCC4)c(=O)[nH]c3nc2cc1N	28*	6	-7	12	.	20	25	0
